The structures appear in SMILES notation. About 950 (1.4%) of roughly 69,000 compounds showed an effect of 50% or more. Many of the other results were omitted from the sample, so strong results are more common in it than they were.

The test deals with Mycobacterium tuberculosis. Kind of test: Cornell M. t heat shock assay. Note: in the data most compounds retested in dose-response had high values. On the set-up: dose or concentration left out as unconfirmed. Format: functional, organism-based.
For the compound `COc1cccc(S(=O)(=O)NC(=O)CCC2CCCO2)c1` (configuration not stated), the “Percent Effect” value is given as 15.02%.

For `Cc1ccccc1C1CCN(CCNC(=O)CS(C)(=O)=O)C1` (configuration not stated), the “Percent Effect” value was -16.65%.

In the case of `O=C(O)Cn1ccc(=O)c2cc(F)ccc21`, the “Percent Effect” value was 12.91%.

As for `COCCN(C/C=C/c1ccccc1)Cc1[nH]cnc1C`, the “Percent Effect” value is -1.061%.

For `CCN(CC)c1ccc(NS(=O)(=O)c2cncc(F)c2)cn1`, the “Percent Effect” value came to -17.45%.

As for `O=C(NCC1CC1)Nc1cnc2cc(Cl)ccc2c1O`, the “Percent Effect” value is -11.98%.

In the case of `CN1CCN(C(=O)c2ccc3c(c2)nc(N2CCOCC2)n3C)CC1=O`, the “Percent Effect” value is 2.08%.

`Cc1cc(C)c2[nH]c(C)c(CC(=O)N(C)CCN(C)C)c2c1.O=C(O)CC(O)(CC(=O)O)C(=O)O`: the “Percent Effect” value is listed as -5.156%.

Turning to `Cc1cccc(CN2C(=O)C[C@H]3[C@@H]2CCN3Cc2ccco2)n1.O=C(O)C(F)(F)F.O=C(O)C(F)(F)F`, the “Percent Effect” value came out at -4.137%.

For `COc1ccccc1C(=O)NC(c1ccccn1)[C@H]1CC[C@H](CN)CC1` (some centres not stated), the “Percent Effect” value is reported as 95.79%.

Regarding `CCc1c(C)nc(SCc2ccccn2)[nH]c1=O`, the “Percent Effect” value is on record as 33.29%.

With `O=C(N1CCCC1)N1CCOCC2(CCN(Cc3cccs3)C2)C1.O=C(O)C(F)(F)F` (configuration not stated), the “Percent Effect” value turned out to be -28.46%.

Take `CCc1cnc(N)nc1NC(C)c1cnn(C)c1` (configuration not stated): the “Percent Effect” value is recorded as -5.78%.

`COc1ccc2c(c1)CN(C)C(=O)CCN2CC(O)C(C)(C)C` (configuration not stated): the “Percent Effect” value is listed as 46.8%.

For `CC(C)Cc1cc(C(=O)NC(C)(C)CN2CCCCCC2)on1`, the “Percent Effect” value amounted to 72.52%.

Take `O=C(C1CCCc2[nH]ncc21)N1CCCC2(C1)OCCO2` (configuration not stated): the “Percent Effect” value was 10.11%.

Take `Cc1oc(-c2ccc(Cl)cc2)nc1C(=O)NC1=NCCS1`: the “Percent Effect” value is reported as 105.8%.

As for `Clc1ccc2cccnc2c1CN1CCCCC1Cn1cncn1` (configuration not stated), the “Percent Effect” value is 36.55%.

Consider `CN(CCc1ccccc1)Cc1nc2c(cnn2C)c(=O)[nH]1`, for which the “Percent Effect” value amounted to 14.44%.

Consider `CN(C)C(=O)N1CCN(Cc2cnn(C)c2)CC2(CNC(=O)C2)C1.O=C(O)C(F)(F)F` (configuration not stated), for which the “Percent Effect” value is 0.6854%.

Regarding `Cc1nn(C)cc1CN1CCCCCC1c1ccccc1Cl` (configuration not stated), the “Percent Effect” value turned out to be -8.916%.

Turning to `Cc1nn(C)cc1CN1CCCC1c1cccc(Nc2nccs2)n1` (configuration not stated), the “Percent Effect” value was 99.7%.

As to `Cc1ccc(CN(CCCn2ccnc2)Cc2cc(F)ccc2F)s1.O=C(O)CC(O)(CC(=O)O)C(=O)O`, the “Percent Effect” value is given as 105.9%.

Regarding `Cc1nc(CN2CCc3ncnc(-c4cccnc4)c3CC2)cs1.O=C(O)C(F)(F)F.O=C(O)C(F)(F)F`, the “Percent Effect” value is given as -25.69%.

Consider `Cc1ccc(-n2nnc(C(=O)NCC3CCCCC3)n2)cc1`, for which the “Percent Effect” value is listed as 10.71%.

Turning to `c1cnc(N2C[C@@H]3CC[C@H](C2)N(Cc2ccsc2)C3)nc1`, the “Percent Effect” value is 15.45%.

`CCCc1nc(CNC(C)Cn2cccn2)cs1` (configuration not stated): the “Percent Effect” value worked out at 69.81%.

The values above are taken from ChEMBL document CHEMBL3988442, “University of Dundee, Small-Polar-MMV Screening Library” (2021).
